Measured values from PMC7862700, “An all-to-all approach to the identification of sequence-specific readers for epigenetic DNA modifications on cytosine”.

Assays:
Test in all cases: DAPPL (digital affinity profiling via proximity ligation, sequencing); 10 mM Tris-HCl pH 7.5, 50 mM NaCl, 1 mM DTT, 4% glycerol, room temperature, 30 min; GST-TFs on glutathione beads, 16-mer random dsDNA library, 0.1% formaldehyde crosslink after washing; high values mean tight binding
FLI1 = molecular target: T1, FLI1 (Homo sapiens, UniProt Q01543 1-452); conditions: protein: recombinant; tags: N-terminal GST; dsDNA, one strand shown
T1 sequence: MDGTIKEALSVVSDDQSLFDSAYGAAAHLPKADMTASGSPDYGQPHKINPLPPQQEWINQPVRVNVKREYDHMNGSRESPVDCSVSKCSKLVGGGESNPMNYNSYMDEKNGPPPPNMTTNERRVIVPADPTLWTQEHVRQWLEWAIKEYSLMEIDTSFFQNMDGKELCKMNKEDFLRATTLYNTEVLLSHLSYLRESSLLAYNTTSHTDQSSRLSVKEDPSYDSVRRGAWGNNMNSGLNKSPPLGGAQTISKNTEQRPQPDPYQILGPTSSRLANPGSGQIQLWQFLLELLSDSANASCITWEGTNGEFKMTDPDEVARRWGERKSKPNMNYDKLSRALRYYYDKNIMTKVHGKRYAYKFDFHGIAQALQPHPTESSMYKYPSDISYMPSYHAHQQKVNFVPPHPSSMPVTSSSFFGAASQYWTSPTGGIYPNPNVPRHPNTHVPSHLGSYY
Summary of the method: (§1)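 Binding signal is defined as a hexamer's read frequency for one factor over its frequency for the tag-only sample. To obtain reads, GST-fused human transcription factors were expressed in yeast, captured on glutathione beads, barcoded with DNA and pooled with that sample. Pools met 200 nmole of a 16-mer random double-stranded DNA library in Tris/NaCl/DTT/glycerol buffer for 30 min at room temperature before washing, 0.1% formaldehyde crosslinking, proximity ligation (BsaI/T4 ligase, 1 h, 37 °C), PCR and Illumina NextSeq500 sequencing.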

ELK1 = molecular target: T2, ELK1 (Homo sapiens, UniProt P19419 1-428); conditions: protein: recombinant; tags: N-terminal GST; dsDNA, one strand shown
T2 sequence: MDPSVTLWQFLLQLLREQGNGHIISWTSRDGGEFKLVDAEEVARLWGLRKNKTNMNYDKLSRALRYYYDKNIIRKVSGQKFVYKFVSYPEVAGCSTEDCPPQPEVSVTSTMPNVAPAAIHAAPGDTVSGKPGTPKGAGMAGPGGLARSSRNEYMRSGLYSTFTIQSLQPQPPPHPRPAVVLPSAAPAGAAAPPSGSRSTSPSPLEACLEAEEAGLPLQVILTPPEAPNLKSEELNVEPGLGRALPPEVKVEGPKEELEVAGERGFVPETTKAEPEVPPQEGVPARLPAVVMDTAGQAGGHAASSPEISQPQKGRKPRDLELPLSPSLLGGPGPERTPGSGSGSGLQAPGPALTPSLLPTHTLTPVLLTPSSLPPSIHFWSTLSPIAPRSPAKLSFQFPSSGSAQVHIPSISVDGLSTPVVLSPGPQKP
Summary of the method: as §1

GABPA = molecular target: T3, GABPA (Homo sapiens, UniProt Q06546 1-454); conditions: protein: recombinant; tags: N-terminal GST; dsDNA, one strand shown
T3 sequence: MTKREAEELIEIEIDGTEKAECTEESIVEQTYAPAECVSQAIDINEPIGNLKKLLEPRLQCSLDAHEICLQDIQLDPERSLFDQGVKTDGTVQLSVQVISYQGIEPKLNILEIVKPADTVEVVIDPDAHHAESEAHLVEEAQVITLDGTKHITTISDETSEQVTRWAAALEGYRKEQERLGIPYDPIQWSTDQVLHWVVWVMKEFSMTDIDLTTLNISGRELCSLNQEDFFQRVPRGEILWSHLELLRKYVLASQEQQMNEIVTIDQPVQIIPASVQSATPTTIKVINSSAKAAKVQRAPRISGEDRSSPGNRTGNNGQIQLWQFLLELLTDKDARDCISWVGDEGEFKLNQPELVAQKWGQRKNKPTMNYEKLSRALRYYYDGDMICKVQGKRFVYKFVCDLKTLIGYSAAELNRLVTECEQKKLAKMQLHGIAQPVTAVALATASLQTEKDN
Summary of the method: as §1

ELF1 = ELF1 (Homo sapiens, UniProt P32519 1-619); conditions: protein: recombinant; tags: N-terminal GST; dsDNA, one strand shown
Summary of the method: as §1

ETV5 = ETV5 (Homo sapiens, UniProt P41161 1-510); conditions: protein: recombinant; tags: N-terminal GST; dsDNA, one strand shown
Summary of the method: as §1

HSF1 = HSF1 (Homo sapiens, UniProt Q00613 1-529); conditions: protein: recombinant; tags: N-terminal GST; chain copies: 3; dsDNA, one strand shown
Summary of the method: as §1

SPIC = molecular target: T4, SPIC (Homo sapiens, UniProt Q8N5J4 1-248); conditions: protein: recombinant; tags: N-terminal GST; dsDNA, one strand shown
T4 sequence: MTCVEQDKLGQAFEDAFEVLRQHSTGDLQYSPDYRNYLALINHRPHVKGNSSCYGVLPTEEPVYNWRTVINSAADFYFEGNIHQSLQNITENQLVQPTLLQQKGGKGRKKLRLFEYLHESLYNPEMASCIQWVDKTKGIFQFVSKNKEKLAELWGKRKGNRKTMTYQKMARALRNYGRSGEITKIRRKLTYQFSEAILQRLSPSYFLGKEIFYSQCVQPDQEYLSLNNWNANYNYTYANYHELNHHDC
Summary of the method: as §1

ELF4 = ELF4 (Homo sapiens, UniProt Q99607 1-663); conditions: protein: recombinant; tags: N-terminal GST; dsDNA, one strand shown
Summary of the method: as §1

ELK4 = molecular target: T5, ELK4 (Homo sapiens, UniProt P28324-2 1-405); conditions: protein: recombinant; tags: N-terminal GST; dsDNA, one strand shown
T5 sequence: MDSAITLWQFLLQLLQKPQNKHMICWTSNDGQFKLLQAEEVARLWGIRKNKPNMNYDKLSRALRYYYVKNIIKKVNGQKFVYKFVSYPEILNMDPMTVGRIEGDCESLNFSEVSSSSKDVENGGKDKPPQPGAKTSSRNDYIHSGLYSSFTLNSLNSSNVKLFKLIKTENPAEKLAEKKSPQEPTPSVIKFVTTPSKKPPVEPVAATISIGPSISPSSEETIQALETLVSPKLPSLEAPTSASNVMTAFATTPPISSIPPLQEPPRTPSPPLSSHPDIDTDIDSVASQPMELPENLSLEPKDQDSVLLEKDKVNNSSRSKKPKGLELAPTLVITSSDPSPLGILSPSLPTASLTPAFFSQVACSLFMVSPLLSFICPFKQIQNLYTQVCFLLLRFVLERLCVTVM
Summary of the method: as §1

ETV2 = molecular target: T6, ETV2 (Homo sapiens, UniProt O00321 1-342); conditions: protein: recombinant; tags: N-terminal GST; dsDNA, one strand shown
T6 sequence: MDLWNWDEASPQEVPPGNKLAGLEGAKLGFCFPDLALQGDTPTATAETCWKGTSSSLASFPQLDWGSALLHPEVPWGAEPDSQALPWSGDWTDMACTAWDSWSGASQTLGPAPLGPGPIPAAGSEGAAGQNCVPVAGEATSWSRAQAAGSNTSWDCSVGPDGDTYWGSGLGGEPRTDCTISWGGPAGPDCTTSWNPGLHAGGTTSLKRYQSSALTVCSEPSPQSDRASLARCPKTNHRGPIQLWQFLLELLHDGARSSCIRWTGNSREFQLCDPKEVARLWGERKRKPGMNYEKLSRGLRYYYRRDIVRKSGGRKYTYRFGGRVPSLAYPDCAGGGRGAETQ
Summary of the method: as §1

ETV1 = ETV1 (Homo sapiens, UniProt P50549 1-477); conditions: protein: recombinant; tags: N-terminal GST; dsDNA, one strand shown
Summary of the method: as §1

ETV1, sequence (P50549 whole entry): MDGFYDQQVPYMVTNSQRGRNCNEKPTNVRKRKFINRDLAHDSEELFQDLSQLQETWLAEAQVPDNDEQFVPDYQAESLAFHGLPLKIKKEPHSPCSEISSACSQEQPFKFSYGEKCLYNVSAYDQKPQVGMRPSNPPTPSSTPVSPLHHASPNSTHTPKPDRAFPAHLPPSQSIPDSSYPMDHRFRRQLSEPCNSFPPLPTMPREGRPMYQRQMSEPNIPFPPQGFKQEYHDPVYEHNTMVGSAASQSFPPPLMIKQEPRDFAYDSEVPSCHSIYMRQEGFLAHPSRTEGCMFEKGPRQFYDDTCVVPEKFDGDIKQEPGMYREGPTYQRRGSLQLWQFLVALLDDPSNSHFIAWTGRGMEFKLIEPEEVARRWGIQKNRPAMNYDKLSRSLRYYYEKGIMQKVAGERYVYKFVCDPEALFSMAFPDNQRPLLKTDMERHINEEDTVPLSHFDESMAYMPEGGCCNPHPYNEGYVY
ELF4, sequence (Q99607 whole entry): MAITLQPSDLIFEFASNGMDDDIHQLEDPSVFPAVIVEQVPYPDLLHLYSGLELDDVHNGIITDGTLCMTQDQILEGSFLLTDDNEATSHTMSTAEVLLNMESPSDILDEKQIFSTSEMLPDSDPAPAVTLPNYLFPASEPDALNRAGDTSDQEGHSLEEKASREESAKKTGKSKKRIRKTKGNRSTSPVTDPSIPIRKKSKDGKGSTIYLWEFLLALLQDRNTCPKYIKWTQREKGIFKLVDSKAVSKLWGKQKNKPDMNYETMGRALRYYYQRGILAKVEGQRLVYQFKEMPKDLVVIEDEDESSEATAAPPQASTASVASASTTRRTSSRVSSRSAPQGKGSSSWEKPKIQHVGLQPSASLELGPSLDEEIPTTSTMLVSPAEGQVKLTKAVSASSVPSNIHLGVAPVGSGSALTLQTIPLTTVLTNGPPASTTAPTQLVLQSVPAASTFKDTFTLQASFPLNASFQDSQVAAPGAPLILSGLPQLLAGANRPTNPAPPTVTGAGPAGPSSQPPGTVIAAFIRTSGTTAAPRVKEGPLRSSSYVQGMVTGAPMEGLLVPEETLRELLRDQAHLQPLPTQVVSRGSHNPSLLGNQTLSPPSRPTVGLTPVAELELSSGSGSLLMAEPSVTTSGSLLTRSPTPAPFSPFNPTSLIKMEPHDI
ELF1, sequence (P32519 whole entry): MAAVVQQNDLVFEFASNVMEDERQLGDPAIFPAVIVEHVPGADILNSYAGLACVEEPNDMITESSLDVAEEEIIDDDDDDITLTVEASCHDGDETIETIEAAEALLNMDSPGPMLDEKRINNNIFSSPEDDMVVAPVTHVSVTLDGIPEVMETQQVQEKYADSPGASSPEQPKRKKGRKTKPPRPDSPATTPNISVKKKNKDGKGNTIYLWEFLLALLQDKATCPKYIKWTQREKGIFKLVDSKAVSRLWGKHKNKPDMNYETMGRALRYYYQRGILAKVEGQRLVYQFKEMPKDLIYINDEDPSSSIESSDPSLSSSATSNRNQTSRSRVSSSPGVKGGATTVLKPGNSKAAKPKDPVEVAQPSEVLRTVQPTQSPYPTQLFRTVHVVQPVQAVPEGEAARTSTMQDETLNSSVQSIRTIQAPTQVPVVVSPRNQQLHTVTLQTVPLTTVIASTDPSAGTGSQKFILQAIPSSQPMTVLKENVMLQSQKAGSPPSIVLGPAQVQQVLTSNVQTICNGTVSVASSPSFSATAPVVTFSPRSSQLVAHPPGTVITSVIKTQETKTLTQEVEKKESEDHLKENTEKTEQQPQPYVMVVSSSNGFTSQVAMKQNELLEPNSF
ETV5, sequence (P41161 whole entry): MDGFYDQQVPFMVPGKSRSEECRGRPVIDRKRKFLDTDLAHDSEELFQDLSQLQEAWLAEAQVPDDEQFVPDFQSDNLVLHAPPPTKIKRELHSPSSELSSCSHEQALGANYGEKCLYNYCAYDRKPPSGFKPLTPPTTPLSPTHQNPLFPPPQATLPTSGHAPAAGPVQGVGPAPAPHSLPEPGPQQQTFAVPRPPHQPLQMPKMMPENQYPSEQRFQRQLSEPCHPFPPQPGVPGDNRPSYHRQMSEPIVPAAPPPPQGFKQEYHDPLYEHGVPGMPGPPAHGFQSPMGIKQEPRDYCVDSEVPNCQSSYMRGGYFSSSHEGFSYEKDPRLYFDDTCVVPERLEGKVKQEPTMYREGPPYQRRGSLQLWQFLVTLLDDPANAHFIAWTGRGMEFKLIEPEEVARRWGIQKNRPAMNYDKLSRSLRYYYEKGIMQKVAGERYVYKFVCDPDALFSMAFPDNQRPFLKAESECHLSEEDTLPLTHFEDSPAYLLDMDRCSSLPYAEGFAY
HSF1, sequence (Q00613 whole entry): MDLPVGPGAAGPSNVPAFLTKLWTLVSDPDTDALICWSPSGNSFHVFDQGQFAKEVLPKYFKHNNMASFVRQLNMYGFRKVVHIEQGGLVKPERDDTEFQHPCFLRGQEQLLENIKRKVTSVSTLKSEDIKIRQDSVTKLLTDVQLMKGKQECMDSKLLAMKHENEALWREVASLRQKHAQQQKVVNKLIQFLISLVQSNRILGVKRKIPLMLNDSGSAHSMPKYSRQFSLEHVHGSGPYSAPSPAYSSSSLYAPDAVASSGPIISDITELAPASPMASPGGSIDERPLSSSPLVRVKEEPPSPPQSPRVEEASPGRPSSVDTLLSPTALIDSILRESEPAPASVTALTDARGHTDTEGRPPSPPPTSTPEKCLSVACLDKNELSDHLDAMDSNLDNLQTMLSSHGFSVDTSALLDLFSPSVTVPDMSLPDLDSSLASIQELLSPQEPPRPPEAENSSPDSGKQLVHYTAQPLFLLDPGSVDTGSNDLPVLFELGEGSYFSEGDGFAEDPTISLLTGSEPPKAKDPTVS

## GAATAC
FLI1
  binding signal: 1.1 fold enrichment (6-mer frequency, TF over GST control)
ELK1
  binding signal: 1.1 fold enrichment (6-mer frequency, TF over GST control)
GABPA
  binding signal: 1.11 fold enrichment (6-mer frequency, TF over GST control)
ELF1
  binding signal: 1.08 fold enrichment (6-mer frequency, TF over GST control)
ETV5
  binding signal: 1.01 fold enrichment (6-mer frequency, TF over GST control)
HSF1
  binding signal: 1.16 fold enrichment (6-mer frequency, TF over GST control)
SPIC
  binding signal: 1.06 fold enrichment (6-mer frequency, TF over GST control)
ELF4
  binding signal: 1.01 fold enrichment (6-mer frequency, TF over GST control)
ELK4
  binding signal: 1.05 fold enrichment (6-mer frequency, TF over GST control)
ETV2
  binding signal: 1.05 fold enrichment (6-mer frequency, TF over GST control)
ETV1
  binding signal: 1.09 fold enrichment (6-mer frequency, TF over GST control)
